The list is not random: actives were taken first. Their share in the collection is about 3.3%.
Tb PYK inh: qHTS of Trypanosoma Brucei Inhibitors. AID 624173, 2012. TbPYK enzyme, Kinase-Glo Plus ATP luminescence, 45 min. Potency, µM (series often up to 76.8 µM), inactives show at the highest dose activity, negative = inhibition, most hits filed as inhibitors. hit rate 0.12% among 410,000; further: nearly all actives have a fitted effect of over 50% in size
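Readout: single end-point luminescence (Kinase-Glo Plus, 10 min). Reaction conditions were TbPYK/substrate plus 130 uM ADP, 45 min at RT, pH 7.2 TEA buffer. No-enzyme wells served as controls, and data were normalized before concentration-response fitting.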
Sm TGR block: qHTS Assay for the Inhibitors of Schistosoma Mansoni Peroxiredoxins; Schistosoma mansoni thioredoxin glutathione reductase (TGR), Q962Y6; Potency, µM (highest dose often 114 µM), inactives show top-dose activity change, negative = inhibition, actives largely listed as inhibitors; hit rate 3% among 360,000; purified TGR, DTNB reduction, TNB absorbance 405 nm; AID 485364, 2010; further: nearly all actives have a fitted effect of over 60% in size
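Kinetic colorimetric format: TGR-catalysed, NADPH-driven DTNB reduction monitored via TNB absorbance. Enzyme dispensed at 20 nM; compound exposure 15 min at room temperature before reaction start.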
LmPK inhibitor: qHTS Assay for Inhibitors of Leishmania Mexicana Pyruvate Kinase (LmPK); Q27686; purified LmPK, Kinase-Glo ATP luminescence, 1 h; Potency, µM (titrated, usually from 57.5 µM), without a hit: at the top dose activity change, negative = inhibition, most hits filed as inhibitors; hit rate 0.37% among 290,000; AID 1721, 2009
Target sequence (Q27686 whole entry, looked up): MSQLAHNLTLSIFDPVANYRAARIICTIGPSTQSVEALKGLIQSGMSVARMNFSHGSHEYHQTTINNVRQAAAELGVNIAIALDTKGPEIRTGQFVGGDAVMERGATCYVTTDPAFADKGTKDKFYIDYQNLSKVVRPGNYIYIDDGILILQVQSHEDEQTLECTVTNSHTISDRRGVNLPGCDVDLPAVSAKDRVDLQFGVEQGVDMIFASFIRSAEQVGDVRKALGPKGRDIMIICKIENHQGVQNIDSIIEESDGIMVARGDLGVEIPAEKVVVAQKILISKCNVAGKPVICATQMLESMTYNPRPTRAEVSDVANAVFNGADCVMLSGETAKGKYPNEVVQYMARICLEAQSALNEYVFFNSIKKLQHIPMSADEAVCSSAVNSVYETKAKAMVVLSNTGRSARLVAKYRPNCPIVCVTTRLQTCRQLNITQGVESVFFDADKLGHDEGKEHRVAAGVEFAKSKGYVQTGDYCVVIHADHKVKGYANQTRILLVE
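Screened at intermediate enzyme activity to detect both inhibitors and activators: LmPK at 0.1 nM, with a 0.5 nM enzyme column as activation reference. PEP 0.5 mM, ADP 0.1 mM; ATP detected by luminescence after 1 h.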
RE007 growth inh: qHTS Assay for Inhibitors of the HIV-1 protein Vpr; S. pombe RE007 Vpr strain, BacTiter-Glo ATP luminescence, 24 h; Potency, µM (highest dose often 92.2 µM), for the others: at the highest dose activity change, negative = less growth, most hits filed as inhibitors; hit rate 0.21% among 360,000; AID 651644, 2012; active means well fitted falling curve with a large enough effect; inconclusive means small, poorly fitted or top-dose-only effect; inactive means no such curve, though single readings can be large or run the other way; further: nearly all actives have a fitted effect of over 50% in size
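Fission yeast RE007 carrying one integrated HIV-1 vpr copy, seeded at OD 0.01 in PMG+AL medium with 23 nL pinned compound. Grown 24 h at 30 degrees; viability read by BacTiter-Glo luminescence after 5 min.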
FBPA Giardia inh: qHTS Assay for Inhibitors of Fructose-1,6-bisphosphate Aldolase from Giardia Lamblia; A8B2U2; hit rate 0.71% among 290,000; Potency, µM (top dose mostly 59.6 µM), for inactives: top-dose activity, negative = inhibition, hits mostly inhibitors; purified Giardia FBPA; further: nearly all actives have a fitted effect of over 55% in size
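40 nM FBPA preincubated 10 min at RT with compound (up to 57.5 uM final), then substrate plus GAPDH/TPI/NAD/arsenate coupling and diaphorase/resazurin added. Fluorescence read after 20 min at RT, 525/598 nm.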
The depositor's hits bear a star; ? = inconclusive; · = not tested or not shown; [ ] = another dose, or the depositor's remark. Unless noted, the call rests on the fitted dose curve; in most records, active means well fitted curve in the direction sought with a large enough effect; inconclusive means small, poorly fitted or top-dose-only effect, or another doubt; inactive means no such curve, though single readings can be large; an effect the other way counts as inactive or inconclusive. On the % scale 0 is the no-effect control and ±100 the full control effect; potency means the concentration at half of the fitted maximal effect.

SMILES | Tb PYK inh | Sm TGR block | LmPK inhibitor | RE007 growth inh | FBPA Giardia inh
Cc1ccccc1-c1nn(-c2ccc(F)cc2F)cc1CNCCN(C)C | -2% | -1% | 8% | -22% | 8%
CCCC(=O)N1CCC1(C)C(=O)Nc1ccc2nc(C)ccc2c1 (stereo unspecified) | 1% | · | · | -15% | ·
CCN(CC)c1cc(-c2ccccc2)ncn1 | 4% | -15% | 2% | -2% | -21%
Cc1ccccc1N1C(=O)NC(=O)/C(=C/c2ccc(N3CCOCC3)o2)C1=O | -4% | 22µM* | 2% | 5% | 0%
CC1(C)Cc2ccccc2-c2n[nH]c(=S)n21 | 2.8µM* | 2% | 7.1µM* | 7% | 0%
O=C(NCc1cccnc1)C1CC(=O)N(c2ccc(F)cc2)C1 (stereo unspecified) | -9% | -1% | 1% | 9% | 5%
COc1ccc(C2C(C(C)=O)=C(C)Nc3ncnn32)cc1 (stereo unspecified) | -3% | 35µM* | -3% | 9% | -7%
CCc1[nH]c(=O)c(C#N)c2c1CCCC2 | 0% | 4% | -12% | 10% | -8%
COc1ccc(NC(=O)C2CCN(C(=O)NC3CCCCC3)CC2)c(OC)c1 | -7% | -19% | -1% | 9% | -5%
O=Cc1cccc(OC(=O)/C=C/c2ccco2)c1 | 1% | 28µM* | 15% | ? | 1%
CCC(=O)N1CCCc2cc(S(=O)(=O)N3CCC(N4CCCCC4)CC3)ccc21 | -6% | -15% | -9% | 4% | 1%
CCOc1ccc(/C=N/NC(=O)c2ccccc2Cl)cc1CN1CC2CC(C1)c1cccc(=O)n1C2 (stereo unspecified) | -2% | -18% | · | -10% | ·
Cc1ccoc1C(=O)NCCCNC(=O)c1occc1C | -1% | 45µM* | -3% | 1% | ?
O=C(/C=C/Nc1ccc(F)cc1)c1ccco1 | -17% | 0% | 13µM* | ? | -9%
Cn1c(SCC(=O)N2CCCC2)nc2cccnc21 | -3% | 40µM* | 1% | 23% | -13%
COc1cc2c(C#N)c(N3CCOCC3)nc(N)c2c(N)n1 | -3% | 4% | -3% | -4% | ?
Cn1c(-c2ccc(F)cc2)cc2onc(-c3c(F)cccc3Cl)c2c1=O | -1% | · | · | -15% | ·
O=C(c1ccc(Cl)cc1)N(Cc1ccco1)Cc1ccco1 | 4% | -2% | · | · | ·
C/C(=N/Nc1ccc(C)cc1)C1(C)N(O)C(C)(C)C(c2ccco2)=[N+]1[O-] (stereo unspecified) | -7% | 10µM* | -29% | 9% | -19%
Cc1cc(C(c2nnnn2Cc2ccccc2)N2CCOCC2)c(C)n1-c1ccc2c(c1)OCO2 (stereo unspecified) | -32% | 10µM* | 2% | 1% | -27%
O=C(Nc1cc(S(=O)(=O)N2CCCC2)ccc1OCC(F)(F)F)c1ccc(F)cc1 | -7% | -7% | 2% | -6% | 3%
O=C(COc1ccc2c3c(c(=O)oc2c1)CCCC3)N1C[C@H]2C[C@@H](C1)c1cccc(=O)n1C2 | -10% | -2% | -9% | 3% | 20%
COC(=O)c1cc(NC(=S)NC(=O)c2ccccc2)ccc1N1CCOCC1 | -1% | 25µM* | 1% | -18% | ·
CC1=C(CC(=O)O)c2cc(F)ccc2/C1=C/c1ccc(S(C)=O)cc1 (stereo unspecified) | -3% | 20µM* | 0% | 2%[18.4 µM] | 2%
CCOC(=O)N1CCN(Cc2cc(Cl)c3cccnc3c2O)CC1 | 3% | 32µM* | 7% | ? | ?
SMILES | Tb PYK inh | Sm TGR block | LmPK inhibitor | RE007 growth inh | FBPA Giardia inh
Clc1ccccc1Cc1noc(CN2CCN(Cc3ccccn3)CC2)n1 | 4% | 18µM* | 0% | -2% | -14%
COc1ccc2[nH]c(C(=O)Nc3cccc(C)n3)cc2c1 | -25% | 17% | 28µM* | ? | 0%
Cc1nc2scc(-c3ccco3)c2c(=O)n1/N=C/N(C)C | -10% | 25µM* | -2% | -11% | -9%
CCOC(=O)c1c(NC(C)=O)sc2c1CCN(Cc1ccccc1)C2 | 1% | 1% | -4% | -8% | ?
OCC1(CC2CCCCO2)CCN(Cc2ccccc2-c2ccco2)CC1 (stereo unspecified) | 6% | ? | 12% | -22% | -8%
Cc1noc(/C=C/N(C)C)c1S(=O)(=O)N1CCN(c2ccccc2)CC1 | 1% | 7% | 4% | 11% | -4%
Cc1nc([N+](=O)[O-])c(Br)n1CC(=O)c1ccc(F)cc1 | -2% | 3.2µM* | 6% | 31% | 3%
Cc1nn(CCc2n[nH]c(=S)n2C2CCCCC2)c(C)c1Br | 13µM* | 8% | 7.9µM* | -9% | 1%
Oc1ccc2ccccc2c1CNc1ccccn1 | -6% | 2.2µM* | 2% | -24% | -7%
CCN(CC)c1ccc(/C=N/Nc2cccc(C)c2)c(O)c1 | 1% | 10µM* | 4% | 7% | ?
CC(=O)Nc1cccc(C2=CC(c3ccco3)n3ncnc3N2)c1 (stereo unspecified) | · | 13µM* | 3% | · | -12%
COc1ccc(NC(=O)/C(Cl)=C(/Cl)S(=O)Cc2ccc(Cl)cc2)cn1 (stereo unspecified) | 17% | 0.1µM* | -5% | 4.5µM* | -5%
Cc1ccc(NC2CC(=O)N(Cc3ccccc3)C2=O)cc1 (stereo unspecified) | 2% | 41% | 1% | -17% | 2%
O=C(CSCc1ccco1)Nc1cc(C(F)(F)F)ccc1N1CCOCC1 | -17% | 22µM* | 9% | 8% | -11%
Cc1ccc(S(=O)(=O)C(CNC(=O)COc2ccccc2)c2ccco2)cc1 (stereo unspecified) | 0% | ? | · | · | ·
COc1cccc2oc3cc(C#Cc4ccccn4)ccc3c(=O)c12 | -17% | 7.9µM* | -3% | 7% | -15%
CC(=O)N(CCC(c1ccco1)C(C)C)Cc1ccc(Cl)cc1 (stereo unspecified) | -4% | 20µM* | -2% | -14% | 2%
Oc1[nH]c2ccc(Br)cc2c1N=NC(=S)N1CCOCC1 | ? | 20% | 22µM* | 13% | ?
CC1=CN2C(=N)/C(=C/c3ccco3)C(=O)N=C2S1 | 3% | -17% | -19% | 0% | 8%
COc1ccccc1C(OC(=O)c1cccs1)C(=O)NCC1CCCO1 (stereo unspecified) | -4% | -30% | 1% | -8% | 5%
CC(C)=CCC[C@](C)(O)C1CC[C@]2(C)C1[C@H](O)CC1[C@@]3(C)CC[C@H](O[C@@H]4O[C@H](CO)[C@@H](O)[C@H](O)[C@H]4O[C@@H]4O[C@H](CO)[C@@H](O)[C@H](O)[C@H]4O)C(C)(C)C3CC[C@]12C (stereo partly specified) | -6% | · | · | -21% | ·
